The values that follow come from PubChem BioAssay.

The assay in a line: MRP1 drug-resistance reversers in H69AR cells – cell-based, doxorubicin co-treatment, pilot screen (AID 601). The settings on record: H69AR cells + 2 uM doxorubicin, CellTiter-Glo, 72 h; measured here: viability with 2 uM doxorubicin; at 10 µM; stronger effect = lower value.
Consider `Cc1ccc(CNC(=O)C2CCCN(S(=O)(=O)c3cnc[nH]3)C2)cc1` (centres undefined), for which the viability was 92.3%.
Take `COc1cc2c(cc1OC)C(c1ccc(C)o1)CC(=O)N2` (centres undefined): the viability is 80%.
To `COc1ccc(S(=O)(=O)Nc2ccc(F)c(Cl)c2)cc1OC` belongs 92.3%; to `O=C(OCCN(CCOC(=O)c1ccncc1)S(=O)(=O)c1cccs1)c1ccncc1`, 97.3%.
To `N#CCCN(Cc1cccnc1)C(=O)Nc1ccc(Cl)c(Cl)c1` belongs 81.4%.
Next, `NC(=O)CN1C(=O)C(O)(CC(=O)c2ccccc2O)c2ccccc21` (centres undefined): 97%; `CCCOc1ccc(C2C(C(=O)OC)=CN(CCOC)C=C2C(=O)OC)cc1`: 92.7%; `C(=N\c1c(-c2ccccc2)nc2n1CCS2)/c1ccccc1`: 89.5%.
`COC(=O)c1cn(NC(=O)C2CCCO2)c(=O)c2ccccc12` (centres undefined): the viability was determined as 91.8%.
To `CCN1CCN(C(=O)C2CC(c3ccc(F)cc3)=NO2)CC1` (centres undefined) belongs 75.1%.
Consider `CCOC(=O)C1CCN(Cc2ccc(OC)c(C)c2OC)CC1`, for which the viability is 83.7%.
Next, `Cn1c(NC(=O)c2ccccc2NC(=O)C(C)(C)C)nc2ccccc21`: 77.5%.
To `Cc1cccc(CN2CCC(CNC(=O)C3CCCN(S(=O)(=O)c4cnc[nH]4)C3)CC2)c1` (centres undefined) belongs 87.6%.
Take `CC1CC(NC(=O)c2cnc3n(c2=O)CCS3)CC(C)(C)C1` (centres undefined): the viability amounted to 85.6%.
Next, `CC1CCCN(S(=O)(=O)c2coc(C(N)=O)c2)C1` (centres undefined): 118%.
To `O=C(NCc1ccc2c(c1)OCO2)C1CCCN(S(=O)(=O)c2cccc3cccnc23)C1` (centres undefined) belongs 78.1%; to `CC(C)(O)C#Cc1ccc(C(=O)N2CCN(C(=O)c3ccco3)CC2)cc1`, 87.9%; to `COC(=O)C1=C(C)Nc2nnnn2C1c1ccc(Cl)cc1Cl` (centres undefined), 98.4%.
To `CC(NC(=O)C1CC1)C(c1cccs1)N1CCN(c2ccccc2)CC1` (centres undefined) belongs 93.8%; to `O=C(Nc1c(C(=O)NCc2ccco2)cnn1-c1ccccc1)c1ccc(F)cc1`, 92.6%; to `COc1ccc(-n2c(Cc3cccn3C)nnc2SCC(=O)Nc2cccc(Cl)c2)cc1`, 87.6%.
In the case of `CCOC(=O)N1CCN(C(=O)c2ccc3nc4ccsc4c(=O)n3c2)CC1`, the viability was 90.8%.
Take `CCC(C)C(=O)Nc1nc2c(s1)C(=O)CC(C)(C)C2` (centres undefined): the viability came to 88.3%.
To `COc1cc2c(cc1OC)CN(C(=O)CSc1nc3[nH]ncc3c(=O)n1-c1ccccc1)CC2` belongs 80.1%; to `CC(NC(=O)c1cc2c(=O)n(C)c3ccccc3c2n1C)c1ccc2c(c1)OCCO2` (centres undefined), 63.6%; to `O=C(C1CCCN1S(=O)(=O)c1cccc2cccnc12)N1CCn2c1nc1ccccc12` (centres undefined), 92.6%.
Next, `CCn1c(SCC(=O)Nc2cc(C)ccc2C)nc2c(c1=O)SC(C)C2` (centres undefined): 67.8%.
In the case of `CCOC(=O)c1sc2nc(NC(=O)COc3ccccc3)sc2c1C`, the viability is 79.5%.
Next, `Cc1ccc(-n2ncc3c(N4CCCC(C)C4)ncnc32)c(C)c1` (centres undefined): 23.4%; `O=C(O)C1C2C=CC3(CN(C4CCCC4)C(=O)C13)O2` (centres undefined): 93.1%.
Next, `CCCCSc1nc2c(cnn2-c2ccc(F)cc2)c(=O)[nH]1`: 84.9%.
Next, `CCCCCn1c(=O)[nH]c2cc(C(=O)NCCN3CCOCC3)ccc2c1=O`: 88.5%; `Cc1ccc(-c2cc3nc4c(c(=O)n3[nH]2)CCCC4)cc1`: 93.4%.
As for `CCCOC(=O)c1[nH]c2c(c1C)C(=O)CC(c1cc(OC)c(OC)c(OC)c1)C2` (centres undefined), the viability was determined as 64.6%.
To `COc1cccc(-c2nc3n(n2)C(c2ccccc2Cl)C(C(N)=O)=C(C)N3)c1` (centres undefined) belongs 75.8%; to `Cc1c(NC(=O)c2ccc(Br)o2)c(=O)n(-c2ccccc2)n1C`, 86.1%.
Next, `COc1ccc(-c2nc(CS(=O)CC(=O)NCc3ccccn3)c(C)o2)cc1` (centres undefined): 84.8%; `CCOc1cc(C2NC(=O)NC(O)(C(F)(F)F)C2C(=O)c2ccccc2)ccc1OC` (centres undefined): 96.6%.
Next, `CN(CCCNC(=O)c1cn(C)c2ccc(S(=O)(=O)N(C)C)cc2c1=O)c1ccccc1`: 70.6%.

Broadly, the viability is a read-out of living cells in per cent, often relative to untreated cells.
